Assay results taken from the supplement of paper PMC8728848.
About 410 targets per protein were measured; listed, in parts, are those with the strongest signals and a random draw of the rest.

Assays:
Experiment in all cases: glycan array binding signal (z-score within array); higher = stronger binding
Conditions in all cases: glycan notation: IUPAC condensed, linker removed
[1] = target: Fuc(a1-2)Gal(b1-3)GlcNAc(b1-2)Man(a1-3)[Fuc(a1-2)Gal(b1-3)GlcNAc(b1-2)Man(a1-6)]Man(b1-4)GlcNAc(b1-4)GlcNAc
Outline: (§1)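 Glycan array binding is given as a within-array Z-score, which can be read as non-binding when negative. The arrays, 3228 of them, came from the Consortium for Functional Glycomics database and were retained only where the protein sequence was available. Z-scores were averaged across arrays of the same protein sequence at different concentrations or buffers and across linkers.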

[2] = target: Fuc(a1-2)Gal(b1-3)GlcNAc(b1-3)[Fuc(a1-3)[Gal(b1-4)]GlcNAc(b1-6)]Gal(b1-4)Glc
Outline: as §1

[3] = target: Fuc(a1-2)Gal(b1-3)[Fuc(a1-4)]GlcNAc
Outline: as §1

[4] = target: Fuc(a1-2)Gal(b1-4)GlcNAc(b1-2)[Fuc(a1-2)Gal(b1-4)GlcNAc(b1-4)]Man(a1-3)[Fuc(a1-2)Gal(b1-4)GlcNAc(b1-2)Man(a1-6)]Man(b1-4)GlcNAc(b1-4)GlcNAc
Outline: as §1

[5] = target: Fuc(a1-2)[Gal(a1-3)]Gal(b1-3)GlcNAc
Outline: as §1

[6] = target: Fuc(a1-2)[GalNAc(b1-3)]Gal
Outline: as §1

[7] = target: Fuc(a1-3)[Gal(b1-4)]GlcNAc(b1-3)GalNAc
Outline: as §1

Gal(a1-3)Gal(b1-4)Glc = target: Gal(a1-3)Gal(b1-4)Glc
Outline: as §1

Gal(a1-3)Gal(b1-4)GlcNAc = target: Gal(a1-3)Gal(b1-4)GlcNAc
Outline: as §1

[8] = target: Gal(a1-3)[Gal(a1-4)]Gal(b1-4)GlcNAc
Outline: as §1

Gal(a1-4)Gal(b1-4)GlcNAc = target: Gal(a1-4)Gal(b1-4)GlcNAc
Outline: as §1

[9] = target: Gal(b1-3)Gal(b1-4)GlcNAc(b1-2)Man(a1-3)[Gal(b1-3)Gal(b1-4)GlcNAc(b1-2)Man(a1-6)]Man(b1-4)GlcNAc(b1-4)GlcNAc
Outline: as §1

[10] = target: Gal(b1-3)GalNAc(b1-3)Gal(a1-4)Gal(b1-4)Glc
Outline: as §1

Gal(b1-3)GlcNAc = target: Gal(b1-3)GlcNAc
Outline: as §1

[11] = target: Gal(b1-3)GlcNAc(b1-3)Gal(b1-4)GlcNAc(b1-6)[Gal(b1-3)GlcNAc(b1-3)]Gal(b1-4)Glc
Outline: as §1

[12] = target: Gal(b1-3)[Fuc(a1-4)]GlcNAc
Outline: as §1

[13] = target: Gal(b1-3)[Fuc(a1-4)]GlcNAc(b1-2)Man(a1-3)[Gal(b1-3)[Fuc(a1-4)]GlcNAc(b1-2)Man(a1-6)]Man(b1-4)GlcNAc(b1-4)[Fuc(a1-6)]GlcNAc
Outline: as §1

[14] = target: Gal(b1-3)[Fuc(a1-4)]GlcNAc(b1-3)Gal(b1-4)GlcNAc
Outline: as §1

Gal(b1-4)Gal = target: Gal(b1-4)Gal
Outline: as §1

[15] = target: Gal(b1-4)GlcNAc(b1-3)Gal(b1-3)GlcNAc
Outline: as §1

[16] = target: Gal(b1-4)GlcNAc(b1-3)Gal(b1-4)[Fuc(a1-3)]GlcNAc(b1-3)Gal(b1-4)[Fuc(a1-3)]GlcNAc
Outline: as §1

[17] = target: Gal(b1-4)GlcNAc(b1-3)[GlcNAc(b1-6)]Gal(b1-4)GlcNAc
Outline: as §1

Gal3S(b1-3)GalNAc = target: Gal3S(b1-3)GalNAc
Outline: as §1

Gal3S(b1-4)GlcNAc6S = target: Gal3S(b1-4)GlcNAc6S
Outline: as §1

Gal3S6S(b1-4)GlcNAc6S = target: Gal3S6S(b1-4)GlcNAc6S
Outline: as §1

Gal6S(b1-3)GlcNAc6S = target: Gal6S(b1-3)GlcNAc6S
Outline: as §1

Gal6S(b1-4)GlcNAc = target: Gal6S(b1-4)GlcNAc
Outline: as §1

[18] = target: GalNAc(b1-3)Gal(a1-4)Gal(b1-4)GlcNAc
Outline: as §1

Glc(a1-4)Glc = target: Glc(a1-4)Glc
Outline: as §1

Glc(b1-4)Glc = target: Glc(b1-4)Glc
Outline: as §1

GlcA(b1-3)GlcNAc = target: GlcA(b1-3)GlcNAc
Outline: as §1

[19] = target: GlcNAc(b1-2)Man(a1-3)[GlcNAc(b1-2)Man(a1-6)]Man(b1-4)GlcNAc(b1-4)[Fuc(a1-6)]GlcNAc
Outline: as §1

[20] = target: GlcNAc(b1-2)[GlcNAc(b1-4)]Man(a1-3)[GlcNAc(b1-4)][GlcNAc(b1-2)Man(a1-6)]Man(b1-4)GlcNAc(b1-4)GlcNAc
Outline: as §1

[21] = target: GlcNAc(b1-2)[GlcNAc(b1-6)]Man(a1-6)[GlcNAc(b1-2)Man(a1-3)][GlcNAc(b1-4)]Man(b1-4)GlcNAc(b1-4)GlcNAc
Outline: as §1

[22] = target: GlcNAc(b1-4)GlcNAc(b1-4)GlcNAc
Outline: as §1

[23] = target: GlcNAc(b1-4)[GlcNAc(b1-6)]GalNAc
Outline: as §1

Kdn(a2-3)Gal(b1-3)GalNAc = target: Kdn(a2-3)Gal(b1-3)GalNAc
Outline: as §1

Kdn(a2-3)Gal(b1-4)GlcNAc = target: Kdn(a2-3)Gal(b1-4)GlcNAc
Outline: as §1

Kdn(a2-6)Gal(b1-4)GlcNAc = target: Kdn(a2-6)Gal(b1-4)GlcNAc
Outline: as §1

[24] = target: Neu5Ac(a2-3)Gal(b1-3)GalNAc(b1-4)[Neu5Ac(a2-8)Neu5Ac(a2-3)]Gal(b1-4)Glc
Outline: as §1

[25] = target: Neu5Ac(a2-3)Gal(b1-3)GlcNAc(b1-3)GalNAc
Outline: as §1

Neu5Ac(a2-3)GalNAc = target: Neu5Ac(a2-3)GalNAc
Outline: as §1

Neu5Ac(a2-6)Gal = target: Neu5Ac(a2-6)Gal
Outline: as §1

[26] = target: Neu5Ac(a2-6)Gal(b1-4)GlcNAc(b1-2)Man(a1-3)[Man(a1-6)]Man(b1-4)GlcNAc(b1-4)GlcNAc
Outline: as §1

[27] = target: Neu5Ac(a2-6)Gal(b1-4)GlcNAc6S
Outline: as §1

[28] = target: Neu5Ac(a2-6)GalNAc(b1-4)GlcNAc
Outline: as §1

Neu5Ac(a2-8)Neu5Ac = target: Neu5Ac(a2-8)Neu5Ac
Outline: as §1

[29] = target: Neu5Gc(a2-6)Gal(b1-4)GlcNAc
Outline: as §1

[30] = target: Neu5Gc(b2-6)Gal(b1-4)GlcNAc
Outline: as §1

B1: SEX4 (Arabidopsis thaliana), Q944A8 (protein)
chain: TQAMGAVLTYRHELGMNYNFIRPDLIVGSCLQTPEDVDKLRKIGVKTIFCLQQDPDLEYFGVDISSIQAYAKKYSDIQHIRCEIRDFDAFDLRMRLPAVVGTLYKAVKRNGGVTYVHCTAGMGRAPAVALTYMFWVQGYKLMEAHKLLMSKRSCFPKLDAIRNATIDILTGLKRKTVTLTLKDKGFSRVEISGLDIGWGQRIPLTLGKGTGFWILKRELPEGQFEYKYIIDGEWTHNEAEPFIGPNKDGHTNNYAKVVDDPTSVDGTTRERLSSEDPELLEEERSKLIQFLETCSEAEV
glycan array binding signal (z-score) [1]: -0.14
glycan array binding signal (z-score) [2]: -0.488
glycan array binding signal (z-score) [3]: -0.43
glycan array binding signal (z-score) [4]: 3.41
glycan array binding signal (z-score) [5]: -0.101
glycan array binding signal (z-score) [6]: -0.555
glycan array binding signal (z-score) [7]: 2.34
glycan array binding signal (z-score) (Gal(a1-3)Gal(b1-4)Glc): -0.237
glycan array binding signal (z-score) (Gal(a1-3)Gal(b1-4)GlcNAc): 0.108
glycan array binding signal (z-score) [8]: -0.539
glycan array binding signal (z-score) (Gal(a1-4)Gal(b1-4)GlcNAc): -0.482
glycan array binding signal (z-score) [9]: -0.329
glycan array binding signal (z-score) [10]: -0.231
glycan array binding signal (z-score) (Gal(b1-3)GlcNAc): -0.554
glycan array binding signal (z-score) [11]: -0.273
glycan array binding signal (z-score) [12]: -0.398
glycan array binding signal (z-score) [13]: -0.406
glycan array binding signal (z-score) [14]: 0.013
glycan array binding signal (z-score) (Gal(b1-4)Gal): -0.4
glycan array binding signal (z-score) [15]: -0.483
glycan array binding signal (z-score) [16]: -0.35
glycan array binding signal (z-score) [17]: -0.354
glycan array binding signal (z-score) (Gal3S(b1-3)GalNAc): -0.502
glycan array binding signal (z-score) (Gal3S(b1-4)GlcNAc6S): 0.229
glycan array binding signal (z-score) (Gal3S6S(b1-4)GlcNAc6S): 2.76
glycan array binding signal (z-score) (Gal6S(b1-3)GlcNAc6S): 1.27
glycan array binding signal (z-score) (Gal6S(b1-4)GlcNAc): 0.104
glycan array binding signal (z-score) [18]: -0.406
glycan array binding signal (z-score) (Glc(a1-4)Glc): -0.393
glycan array binding signal (z-score) (Glc(b1-4)Glc): -0.561
glycan array binding signal (z-score) (GlcA(b1-3)GlcNAc): 16
glycan array binding signal (z-score) [19]: 3.1
glycan array binding signal (z-score) [20]: 0.008
glycan array binding signal (z-score) [21]: -0.06
glycan array binding signal (z-score) [22]: -0.388
glycan array binding signal (z-score) [23]: -0.489
glycan array binding signal (z-score) (Kdn(a2-3)Gal(b1-3)GalNAc): 0.126
glycan array binding signal (z-score) (Kdn(a2-3)Gal(b1-4)GlcNAc): 0.514
glycan array binding signal (z-score) (Kdn(a2-6)Gal(b1-4)GlcNAc): -0.36
glycan array binding signal (z-score) [24]: 0.161
glycan array binding signal (z-score) [25]: 2.39
glycan array binding signal (z-score) (Neu5Ac(a2-3)GalNAc): -0.529
glycan array binding signal (z-score) (Neu5Ac(a2-6)Gal): -0.496
glycan array binding signal (z-score) [26]: 2.32
glycan array binding signal (z-score) [27]: 2.46
glycan array binding signal (z-score) [28]: -0.017
glycan array binding signal (z-score) (Neu5Ac(a2-8)Neu5Ac): -0.065
glycan array binding signal (z-score) [29]: 0.489
glycan array binding signal (z-score) [30]: -0.09
